# Screening results: PubChem, several laboratories
# NLRP3 yeast inh: blocks the NALP3 inflammasome reconstituted in yeast | Yeast reconstituted NLRP3/ASC/caspase-1, beta-gal luminescence, 24 h | inhibition, % at 10 µM | 0.39% of 330,000 active | AID 2825;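 active = inhibition of 50% or more; inactive = inhibition below 50%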;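 also: plate controls were induced DMSO wells for no effect and uninduced yeast grown without galactose for full effect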
# Rce1 inhib: inhibitors of yeast Ras-converting enzyme; calls only; yeast membranes, quenched prenylated peptide cleavage fluorescence; Q03530; 0.27% of 290,000 active;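 active = fall in fluorescence gain of 50% or more versus controls, with final raw signal at or below 3038400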;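 also: plate controls were neutral control wells for no effect and wells lacking membranes for full effect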
# V-ATPase pHluor: yeast V-ATPase proton transport regulation by pHLuorin; S. cerevisiae, pHLuorin cytosolic pH fluorescence; response, % at 10 µM; 0.37% of 350,000 active; in the data active = response mostly above about 7.3%, no sharp cut-off; inactive = mostly below about 5.4%; also: actives read high
# PERK inh: human PERK inhibition, primary cell-based screen; inhibition, % at 5.6 µM; CHO PERK-DD fusion, SEAP luminescence translation reporter; Q9NZJ5; 0.17% of 220,000 active;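 active = inhibition above the mean inhibition of all tested compounds plus 3 SD, set separately per screening campaign, cut at about 2.9% in these data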;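 also: PERK kinase domain activated by AP20187 dimerizer at 100 nM; 0% = DMSO with dimerizer and 100% = rapamycin at 8.4 µM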
# Target sequence (Q9NZJ5 whole entry, looked up, the tested form may be a part): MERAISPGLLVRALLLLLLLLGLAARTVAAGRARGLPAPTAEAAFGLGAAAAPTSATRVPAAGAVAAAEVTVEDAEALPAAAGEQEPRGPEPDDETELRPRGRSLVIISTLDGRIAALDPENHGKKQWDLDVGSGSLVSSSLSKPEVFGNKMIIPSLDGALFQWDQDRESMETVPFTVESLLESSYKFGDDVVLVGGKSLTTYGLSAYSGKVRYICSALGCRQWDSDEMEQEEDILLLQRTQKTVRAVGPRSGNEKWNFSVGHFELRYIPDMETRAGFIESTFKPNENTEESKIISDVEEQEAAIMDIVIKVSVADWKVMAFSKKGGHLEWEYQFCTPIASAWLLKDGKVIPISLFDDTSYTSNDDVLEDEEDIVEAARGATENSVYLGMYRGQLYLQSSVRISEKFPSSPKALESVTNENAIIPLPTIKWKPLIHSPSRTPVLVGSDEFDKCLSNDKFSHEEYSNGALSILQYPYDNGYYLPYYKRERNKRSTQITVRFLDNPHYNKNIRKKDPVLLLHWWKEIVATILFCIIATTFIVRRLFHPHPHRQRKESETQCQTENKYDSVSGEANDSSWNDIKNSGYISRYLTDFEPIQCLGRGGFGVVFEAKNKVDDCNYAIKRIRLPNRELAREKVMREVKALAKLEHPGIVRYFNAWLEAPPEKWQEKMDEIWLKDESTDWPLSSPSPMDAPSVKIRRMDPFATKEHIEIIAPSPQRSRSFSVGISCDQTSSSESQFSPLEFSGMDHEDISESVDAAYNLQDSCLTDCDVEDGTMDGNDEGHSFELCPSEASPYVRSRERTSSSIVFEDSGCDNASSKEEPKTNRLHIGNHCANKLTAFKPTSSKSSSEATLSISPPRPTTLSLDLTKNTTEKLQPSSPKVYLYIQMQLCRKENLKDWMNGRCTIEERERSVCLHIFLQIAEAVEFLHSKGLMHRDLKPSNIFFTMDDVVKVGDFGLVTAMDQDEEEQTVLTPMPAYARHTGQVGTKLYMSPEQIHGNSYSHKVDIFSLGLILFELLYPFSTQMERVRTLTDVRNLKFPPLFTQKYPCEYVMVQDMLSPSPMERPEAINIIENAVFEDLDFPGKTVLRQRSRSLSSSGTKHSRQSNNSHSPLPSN
# NALP1 inh: blocks the NALP1 inflammasome reconstituted in yeast | inhibition, % at 10 µM | AID 2071 | 0.61% of 280,000 active | S. cerevisiae NALP1/ASC/caspase-1 growth, X-gal OD620, 72 h; in the data active = inhibition mostly above about 24%, no sharp cut-off; inactive = mostly below about 32%
# CR mimetic SO: yeast age-related superoxide inhibition as caloric restriction mimetic | superoxide response (% of plate mean), % at 10 µM | AID 2690 | S. cerevisiae aged cells, superoxide DHE fluorescence; hits give low values | 0.18% of 330,000 active;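 active = superoxide response under a set limit, about three screen SD below normal, cut at about 65% in these data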;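 also: yeast aged for seven days with compound at 30 °C before DHE staining; 100% = average MFI of all compound-treated wells on the plate with controls excluded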
# VATPase regulator: modulates yeast V-ATPase proton transport; shares compounds with V-ATPase pHluor; S. cerevisiae pHLuorin cytosolic pH; response, % at 10 µM; 2% of 980 active; in the data active = response above about 24%;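 also: plate controls were vehicle wells for no effect and positive control wells for full effect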
# The depositor's hits bear a star; i = inactive; · = no result shown; ! = not active in a repeat. Sampled rows, rich in hits. Any-hit rate of the full collection: about 1.6%.
SMILES,NLRP3 yeast inh,Rce1 inhib,V-ATPase pHluor,PERK inh,NALP1 inh,CR mimetic SO,VATPase regulator
O=C(Nc1ccccc1)c1c(O)[nH]c(=O)[nH]c1=O,15.1,i,-0.5,·,·,98.5,·
CC1=C(N2CC2)C(=O)C(CO)=C(N2CC2)C1=O,·,·,0.6,·,·,·,·
CC(=O)Nc1cc(C(=O)N2CCC3(CC2)OCCO3)ccc1S(=O)(=O)c1ccc(Cl)cc1,6.8,i,8.8*,-1.6,-5.3,98.0,7.5
Cc1cc(C(=O)C[N+]23CCN(CC2)CC3)c(C)n1-c1ccc(Br)cc1,19.4,i,9.2*,0.4,-0.1,83.3,0.3
CCN(CC)c1ccc(N=Cc2c(O)n(Cc3ccccc3)c(=O)[nH]c2=O)cc1,1.5,i,46.3*!,0.8,5.3,103.5,-41.4
C[C@]12C[C@@H](O)[C@H](O)CC1=CCC1C2CC[C@]2(C)C(=O)CCC12 (stereo not given in full),27.0,·,1.2,·,·,90.7,·
CC(=O)Nc1cc(C(=O)N2CCC3(CC2)OCCO3)ccc1S(=O)(=O)c1ccc(C)cc1,-11.7,i,1.2,0.4,1.2,98.0,·
COc1c(C)cc(C(=O)C2CCCN(Cc3cccc(C)n3)C2)cc1C (stereo not given),27.3,i,9.2*,-0.7,-4.9,93.7,-6.1
CC12CCC(=O)C=C1CCC1C2CCC2(C)C1CCC2(O)CC#N (stereo not given),·,·,12.4*,·,·,·,3.1
Cc1ccccc1NC(=O)N1Cc2ccccc2-n2nncc2C1,·,·,0.3,·,·,·,·
Cc1ccc(-n2c(O)c(/C=C/C=Nc3ccccc3)c(=O)[nH]c2=O)cc1,21.2,i,84.5*,0.5,28.2,78.8,-15.5
C[C@]12CC[C@H](O)CC1=CC[C@@H]1[C@@H]2CC[C@]2(C)C(=O)CC[C@@H]12,44.3,i,-3.0,·,·,90.9,·
COC1C(C)OC(OC2CC(C)(O)Cc3cc4c(c(O)c32)C(=O)c2c(O)cc3c(c2C4=O)OC2OC3(C)C(O)C(N(C)C)C2O)C(OC)C1(C)OC (stereo not given),·,·,-1.1,·,·,·,·
CCOP(=O)(CCP(=O)(OCC)OCC)OCC.C[CH2][Sn]([Cl])([Cl])[CH2]C,·,·,-1.4,·,·,·,·
O=C(Nc1ccccc1)c1c(O)[nH]c(=S)[nH]c1=O,19.2,i,13.4*,·,·,104.2,-0.6
C[C@H]1CC[C@@]2(C)[C@@H](CC[C@@H]3[C@@H]2CC[C@]2(C)[C@@H](O)CC[C@@H]32)C1,44.1,i,-3.2,0.7,·,98.9,·
CN1C(=O)C[N+]([O-])=C(c2ccccc2)c2cc(Cl)ccc21,·,·,-1.2,·,·,·,·
Cc1ccc(C2(O)CCN3CCCCC32)cc1 (stereo not given),11.1,i,11.5*,0.5,2.4,87.7,0.3
[N-]=[N+]=NCCN1CCC(O)CCC1=O (stereo not given),23.0,i,26.3*,·,7.6,92.7,-1.1
COCCNCCOc1ccc(C(C)(C)c2ccccc2)cc1,35.6,i,12.5*,-1.1,54.2,90.1,-1.5
